This is a sample that favours compounds with a hit; in the whole collection about 2.1% have one here.
MLLE-PAM2 inh = inhibitors of PABP1 MLLE–PAM2 peptide binding, primary screen, biochemical, fluorescence polarization, FITC-PAM2, GST-MLLE. inhibition, % at 20 µM. actives 0.36% (n = 360,000). Polyadenylate-binding protein 1 (Homo sapiens), P11940; in the data active means inhibition above about 35%, passing the limit was not always enough;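 further: plate controls were DMSO wells with GST-MLLE for no effect and wells lacking GST-MLLE protein for full effect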
PABP FP inh = PABP poly(A) RNA binding inhibitors, primary screen, biochemical, fluorescence polarization, uHTS | Polyadenylate-binding protein 1 (Homo sapiens), P11940 | inhibition, % at 35 µM | actives 1% (n = 290,000) | AID 2014, 2009;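 further: calls also rest on retests at 20 µM and on dose response follow-up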
NRP1-CendR mod = modulators of CendR peptide binding to NRP-1, primary screen, biochemical, fluorescence polarization, uHTS; Neuropilin-1 (Homo sapiens), O14786; FAM-RPARPAR peptide binding to NRP-1; inhibition, % at 25 µM; actives 0.85% (n = 360,000); AID 602438, 2012;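 active means inhibition or corrected inhibition above about 18%, plus a signal ratio from 0.5 to 1.5, limit read from the data, passing the limit was not always enough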
eIF4H FP inh = human eIF4H binding inhibitors, primary screen, translation initiation inhibitor project, biochemical, uHTS, fluorescence polarization. eIF4H fluorescence polarization binding assay. AID 2012, 2009. inhibition, % at 35 µM. actives 0.94% (n = 290,000). Eukaryotic translation initiation factor 4H (Homo sapiens), Q15056;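 further: calls also rest on retests at 20 µM and on dose response follow-up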
Starred values were filed as active, the others as inactive. Unless noted, how the calls were made is not given here.

For COC(=O)CCC(=O)OC1(C)C(=O)C=C2C=C(C3CC3)N(C(CO)CO)C=C2C1=O (stereo unspecified) the results were MLLE-PAM2 inh 21, PABP FP inh 39, NRP1-CendR mod 27* and eIF4H FP inh 33.
For Nc1nc2ccccc2cc1S(=O)(=O)c1ccccc1 the results were MLLE-PAM2 inh 7, PABP FP inh -9, NRP1-CendR mod -21 and eIF4H FP inh 2.
Cc1ccc(S(=O)(=O)N2CC(O)CC2C(=O)OCC(=O)Nc2ccc([N+](=O)[O-])cc2C(F)(F)F)cc1C (stereo unspecified) was read as MLLE-PAM2 inh -11 and NRP1-CendR mod 7.
`O=C(c1ccc(C(F)(F)F)cc1)N1CCC(=O)N(C(CO)Cc2ccccc2)CC1` (stereo unspecified) gave MLLE-PAM2 inh 9 and NRP1-CendR mod 26*.
`COc1cccc(C(=O)N2N=C(c3ccccc3)CC2(O)C(F)(F)F)c1` (stereo unspecified) gave MLLE-PAM2 inh -6, PABP FP inh 1, NRP1-CendR mod 27* and eIF4H FP inh -12.
Screening CCOC(=O)c1ccc(NC(=O)C2(c3ccccc3)CCOCC2)cc1 returned MLLE-PAM2 inh 1, PABP FP inh -19, NRP1-CendR mod 31* and eIF4H FP inh -1.
For CCCCN1C2=C(C(=O)CCC2)C(c2ccc(Cl)c(Cl)c2)C2=C1c1ccccc1C2=O (stereo unspecified) the results were MLLE-PAM2 inh 38, PABP FP inh 92*, NRP1-CendR mod -6 and eIF4H FP inh 90*.
For Cc1ccccc1NC(=S)NC(=O)COc1ccccc1C the results were MLLE-PAM2 inh 26, PABP FP inh -2, NRP1-CendR mod 22* and eIF4H FP inh -5.
`CCOC(=O)C(NC(=O)CC(C)C)(Nc1sc(C)c(CC)c1C#N)C(F)(F)F` (stereo unspecified) gave MLLE-PAM2 inh -7, PABP FP inh 0, NRP1-CendR mod 24* and eIF4H FP inh 0.
For Cc1cc(C)c2cc3c(ccn3C3OC[C@H](O)[C@H](O)[C@H]3O)cc2n1 (stereo partly specified) the results were MLLE-PAM2 inh 49*, PABP FP inh 53*, NRP1-CendR mod -3 and eIF4H FP inh 33*.
For Cc1ccc(NC(=O)[C@@H](CC(C)C)NC(=O)[C@@H]2Cc3ccccc3CN2)cc1 the results were MLLE-PAM2 inh 10, PABP FP inh 2, NRP1-CendR mod 9 and eIF4H FP inh 76.
Cc1cc(C)nc(N/N=C/c2ccccc2OCc2ccccc2)n1 was read as MLLE-PAM2 inh -7, PABP FP inh active, NRP1-CendR mod -8 and eIF4H FP inh 82.
Screening CCCCNC(=O)C1c2ccccc2OCC(=O)N1CCCN1CCOCC1 (stereo unspecified) returned NRP1-CendR mod 1.
Screening Cc1cc(=O)[nH]c(NNC(=O)c2ccc(Cl)cc2)n1 returned MLLE-PAM2 inh -5 and NRP1-CendR mod -4.
COc1cccc(NC(=O)C2(C)CCN2C(=O)CC2CC2)c1 (stereo unspecified) was read as MLLE-PAM2 inh 2 and NRP1-CendR mod -5.
CC(=O)COc1ccc2cc(-c3ccccc3)c(=O)oc2c1 was read as MLLE-PAM2 inh -3, PABP FP inh 1, NRP1-CendR mod -16 and eIF4H FP inh -5.
For O=C(O)COn1c(-c2ccccc2)nc2ccc([N+](=O)[O-])cc21 the results were MLLE-PAM2 inh 34, PABP FP inh 84*, NRP1-CendR mod 15 and eIF4H FP inh 104.
For Cc1oc2c(cc(NS(=O)(=O)c3ccc(C(C)C)cc3)c3ccccc32)c1C(=O)O the results were MLLE-PAM2 inh 126, PABP FP inh 64*, NRP1-CendR mod 85 and eIF4H FP inh 66*.
For C/C(=C\c1ccccc1F)C1Nc2cccc3cccc(c23)N1 the results were MLLE-PAM2 inh -11 and NRP1-CendR mod 11.
For CCOc1ccc(CCNC(=O)COC(=O)CSc2ccc(C)cc2)cc1OCC the results were MLLE-PAM2 inh 1 and NRP1-CendR mod 5.
For COc1cc(/C=C2\CCCc3c2nc2ccccc2c3C(=O)O)cc(Br)c1O the results were MLLE-PAM2 inh -3, PABP FP inh 42, NRP1-CendR mod -4 and eIF4H FP inh -5.
Screening CCOC(=O)c1ccc2[nH]c(C)c(C)c2c1 returned MLLE-PAM2 inh 6 and NRP1-CendR mod 46*.
Screening Cc1ccc(S(=O)(=O)N(C)C)cc1NC(=S)NNC(=O)C(N)=O returned MLLE-PAM2 inh -28, PABP FP inh 61*, NRP1-CendR mod 1 and eIF4H FP inh 9.
Screening CC(C)(C)n1nc(-c2ccc(Cl)cc2)c2c(N)ncnc21 returned MLLE-PAM2 inh -5, PABP FP inh -7, NRP1-CendR mod 0 and eIF4H FP inh -9.
`Cc1ccc(Sc2ncccc2C(N)=O)cc1` gave MLLE-PAM2 inh -1 and NRP1-CendR mod 12.
For O=C(CCN1C(=O)[C@@H]2Cc3ccccc3CN2C1=O)N[C@H](Cc1ccccc1)C(=O)O the results were MLLE-PAM2 inh 6, PABP FP inh 8, NRP1-CendR mod 3 and eIF4H FP inh -4.
CN(C)/C(=N\S(=O)(=O)c1ccccc1)c1ccccc1 was read as MLLE-PAM2 inh -4, PABP FP inh -1, NRP1-CendR mod 27* and eIF4H FP inh 7.
Cc1cccnc1NC(=S)NC(=O)c1oc2ccccc2c1C was read as MLLE-PAM2 inh 40*, PABP FP inh 0, NRP1-CendR mod 4 and eIF4H FP inh 3.
O=C1Nc2ccccc2-c2nnnn2C1N1CCC(Cc2ccccc2)CC1 (stereo unspecified) was read as NRP1-CendR mod 16.
`O=C(NCc1ccccc1Cl)[C@H]1CCCN1C(=O)[C@H]1CCCN1C(=O)c1ccc(Cl)cc1` gave NRP1-CendR mod 4.
`O=C(COc1ccc(Cl)cc1)NCc1nnc(SCC(=O)NCCc2ccccc2)o1` gave MLLE-PAM2 inh -31, PABP FP inh -6, NRP1-CendR mod 20* and eIF4H FP inh -14.
`Cc1noc(C)c1COc1cccc(C(=O)Nc2ccccc2N2CCOCC2)c1` gave MLLE-PAM2 inh -4, PABP FP inh 2, NRP1-CendR mod 9 and eIF4H FP inh -10.
For CC(C)c1ccc(NC(=O)CN2C(=O)NC3(CCCC3)C2=O)cc1 the results were MLLE-PAM2 inh -5, PABP FP inh 6, NRP1-CendR mod 24* and eIF4H FP inh -7.
For CC[C@H](C)[C@@H](COC=O)NC(=O)[C@H]1O[C@@H](n2ccc(N)nc2=O)[C@H](O)[C@@H]1O the results were MLLE-PAM2 inh -2 and NRP1-CendR mod 31*.
Screening O=C1CCN(S(=O)(=O)c2ccccc2)CCN1CCOCc1ccc(Cl)cc1 returned MLLE-PAM2 inh 12, PABP FP inh 7, NRP1-CendR mod 17 and eIF4H FP inh 0.

Bioassay records deposited in PubChem BioAssay by Sanford-Burnham Center for Chemical Genomics.
